Source: PubChem BioAssay (NCATS)
Results filed as inconclusive are left out. A call without a number means that no potency is given here. Activity calls are given as the source filed them. Unless noted, the call rests on the fitted dose curve; in most records, active means well fitted curve in the direction sought with a large enough effect; inconclusive means small, poorly fitted or top-dose-only effect, or another doubt; inactive means no such curve, though single readings can be large; an effect the other way counts as inactive or inconclusive.

Columns and labels:
[1] = Cytotoxicity counterscreen for NFkB agonists and antagonists (AID 624476);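 further: cells exposed to compound for 48 hours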; further: potency means the concentration at half of the fitted maximal effect
[2] = qHTS Assay for Identification of Small Molecule Agonists for NFkB Signaling Pathway. (AID 624478);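 further: compounds tested together with TNF alpha at its EC50 of 10 pM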
In short: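 Cells carrying an NFkB response element-driven beta-lactamase gene are co-treated with compound and 10 pM TNF alpha for 5 h, and reporter activity is then read as 460 and 530 nm fluorescence.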

[3] = qHTS Assay for Identification of Small Molecule Antagonists for NFkB Signaling Pathway. (AID 624479; calls by dose curve;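 further: pathway stimulated with TNF alpha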; further: potency means the concentration at half of the fitted maximal effect)
[4] = Cell Proliferation Assay against the TMD8 Cell Line (AID 651645); settings: TMD8 DLBCL cell line proliferation/viability; at 46.1 µM (top of the series) unless noted;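 further: cells exposed to compound for 48 h before reading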
In short: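 Viability by CellTiter-Glo after 48 h compound exposure of 500 log-phase TMD8 cells per well (RPMI, 5% FBS). Percent activity scaled between DMSO (100%) and 9.2 uM final bortezomib (0%).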

[5] = Cell Proliferation Assay against the HBL1 Cell Line (AID 651646); settings: HBL1 DLBCL cells; at 46.1 µM (top of the series) unless noted;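 further: cells exposed to compound for 48 h before reading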
In short: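 HBL1 ABC DLBCL cells, 500/well in RPMI with 5% FBS, treated for 48 h at 37C. Viability read by CellTiter-Glo luminescence, normalized to DMSO as 100% and 9.2 uM bortezomib as 0%.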

[6] = Cell Proliferation Assay against the TMD8 Cell Line (Caspase readout at 16 hrs) (AID 651712); further: potency means the concentration at half of the fitted maximal effect
In short: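 TMD8 cells in RPMI with 5% FBS were treated with compound for 16 h at 37 C, then caspase 3/7 activation was read by Caspase-Glo luminescence. Percent activity was scaled to DMSO (0%) and 9.2 uM bortezomib final (100%).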

[7] = Cell Proliferation Assay against the TMD8 Cell Line (Caspase readout at 8 hrs) (AID 651713)
In short: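 Percent activity derived from Caspase-Glo signal, DMSO set to 0% and bortezomib (9.2 uM final) to 100%. TMD8 cells were exposed to compound for 8 h in RPMI with 5% FBS.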

Structure (SMILES): COc1ccc(CC2=NN3C([C@@H](CCc4ccccc4)[C@@H](C)O)=NC(C)C3C(=O)N2)cc1OC (some centres undefined)
- Potency [1]: inactive
- outcome [2]: inactive
- Potency [3]: inactive
- viability (% of control) [4]: 72.3%
- viability, percent of control [5]: 73.7%
- Potency [6]: inactive
- Potency [7]: inactive

Structure (SMILES): COc1ccccc1[C@H](c1cccc2ccccc12)[C@@](C)(C#N)C(=O)N1CCC(c2cccc(C(F)(F)F)c2)CC1
- Potency [1]: inactive
- outcome [2]: inactive
- Potency [3]: inactive
- viability (% of control) [4]: 83.6%
- viability, percent of control [5]: 95.2%
- Potency [6]: inactive
- Potency [7]: inactive

Structure (SMILES): NC(=O)c1ccc(I)c([N+](=O)[O-])c1
- Potency [1]: inactive
- outcome [2]: inactive
- Potency [3]: inactive
- viability (% of control) [4]: 92.9%
- viability, percent of control [5]: 76.7%
- Potency [6]: inactive
- Potency [7]: inactive

Structure (SMILES): COc1cccc2cc(-c3nc(C4CCC(C(=O)O)CC4)n4ncnc(N)c34)[nH]c12 (centres undefined)
- Potency [1]: inactive
- outcome [2]: inactive
- Potency [3]: inactive
- viability (% of control) [4]: 18.4%
- viability, percent of control [5]: 58.5%

Structure (SMILES): COc1ccc(-c2oc3cc(OC)ccc3c2C(=O)c2ccc(C#N)cc2)cc1
- Potency [1]: inactive
- outcome [2]: inactive
- Potency [3]: inactive
- viability (% of control) [4]: 52.2%
- viability, percent of control [5]: 76%
- Potency [7]: inactive

Structure (SMILES): OC[C@H](Cc1ccccc1)Nc1nc(Oc2ccc3c(c2)CCC3)nc2c1ncn2Cc1ccc(-c2ccccc2)cc1
- Potency [1]: inactive
- outcome [2]: inactive
- Potency [3]: inactive
- viability (% of control) [4]: 54.4%
- viability, percent of control [5]: 35.2%

Structure (SMILES): Cc1c(CN2CCN(C(=O)C(C)C)CC2)sc2c(N3CCOCC3)nc(-c3cnc(N)nc3)nc12
- Potency [1]: 0.148 µM (active)
- outcome [2]: inactive
- Potency [3]: inactive
- viability (% of control) [4]: 3.51%
- viability, percent of control [5]: 45.6%

Structure (SMILES): Cn1cc(-c2ccc3nnc(C(F)(F)c4ccc5ncccc5c4)n3n2)cn1
- Potency [1]: inactive
- outcome [2]: inactive
- Potency [3]: inactive
- viability (% of control) [4]: 76.9%
- viability, percent of control [5]: 86.8%
- Potency [6]: inactive
- Potency [7]: inactive

Structure (SMILES): N#CC[C@H](C1CCCC1)n1cc(-c2ncnc3[nH]ccc23)cn1
- Potency [1]: inactive
- outcome [2]: inactive
- Potency [3]: 16.8 µM (active)
- viability (% of control) [4]: 33.1%
- viability, percent of control [5]: 65.7%
- Potency [6]: inactive
- Potency [7]: inactive

Structure (SMILES): O=C(O)CCc1ccc(NCc2cccc(Oc3ccccc3)c2)cc1
- Potency [1]: inactive
- outcome [2]: inactive
- Potency [3]: inactive
- viability (% of control) [4]: 107%
- viability, percent of control [5]: 95.9%
- Potency [6]: inactive

Structure (SMILES): NC(=O)c1ccc(-c2nc(-c3ccc4c(c3)OCO4)c(-c3ccccn3)[nH]2)cc1
- Potency [1]: inactive
- outcome [2]: inactive
- Potency [3]: inactive
- viability (% of control) [4]: 92.5%
- viability, percent of control [5]: 121%
- Potency [6]: inactive
- Potency [7]: inactive

Structure (SMILES): COc1cc2c(cc1OC)CN(CCc1ccc(NC(=O)c3cccc4c(=O)c5cccc(OC)c5[nH]c34)cc1)CC2
- Potency [1]: inactive
- outcome [2]: inactive
- Potency [3]: inactive
- viability (% of control) [4]: 56%
- viability, percent of control [5]: 0.316%
- Potency [6]: inactive
- Potency [7]: inactive

Structure (SMILES): C[C@H](NC(=O)Cc1cc(F)cc(F)c1)C(=O)N[C@@H]1C(=O)N(C)c2ccccc2-c2ccccc21
- Potency [1]: inactive
- outcome [2]: inactive
- Potency [3]: inactive
- viability (% of control) [4]: 86.6%
- viability, percent of control [5]: 87.3%
- Potency [6]: inactive
- Potency [7]: inactive

Structure (SMILES): S=C(NCc1ccc2c(c1)OCO2)N1CCN(c2ncnc3c2oc2ccccc23)CC1
- Potency [1]: inactive
- outcome [2]: inactive
- viability (% of control) [4]: 26.5%
- viability, percent of control [5]: 40.5%
- Potency [6]: inactive

Structure (SMILES): Cc1ccnc(NS(=O)(=O)c2ccc(NC(=O)Nc3ccc(S(=O)(=O)Nc4nccc(C)n4)cc3)cc2)n1
- Potency [1]: inactive
- outcome [2]: inactive
- Potency [3]: 16.8 µM (active)
- Potency [6]: 23.5 µM (active)

Structure (SMILES): COc1ccc(-c2c(-c3ccc(O)cc3O)n[nH]c2C)cc1
- Potency [1]: inactive
- outcome [2]: inactive
- viability (% of control) [4]: 86.4%
- viability, percent of control [5]: 72.3%

Structure (SMILES): CCCS(=O)(=O)Nc1ccc(F)c(C(=O)c2c[nH]c3ncc(-c4ccc(Cl)cc4)cc23)c1F
- Potency [1]: 20.9 µM (active)
- outcome [2]: inactive
- Potency [3]: 16.8 µM (active)
- viability (% of control) [4]: 41.4%
- viability, percent of control [5]: 4.32%
- Potency [7]: inactive

Structure (SMILES): CC(=O)NC(C)c1ccc(Oc2ccc(OC(C)C)cc2)cc1 (centres undefined)
- Potency [1]: inactive
- outcome [2]: inactive
- Potency [3]: inactive
- viability, percent of control [5]: 62.8%
- Potency [6]: inactive

Structure (SMILES): Nc1nccc(-c2ccc3noc(-c4ccc(Cl)cc4)c3c2)n1
- Potency [1]: inactive
- outcome [2]: inactive
- Potency [3]: 3.75 µM (active)
- viability (% of control) [4]: 81.3%
- viability, percent of control [5]: 109%
- Potency [7]: inactive

Structure (SMILES): COc1ccc(C2=N[C@H](c3ccc(Cl)cc3)[C@H](c3ccc(Cl)cc3)N2C(=O)N2CCNC(=O)C2)c(OC(C)C)c1
- Potency [1]: inactive
- outcome [2]: inactive
- viability (% of control) [4]: 7.72%
- viability, percent of control [5]: 66.4%

Structure (SMILES): CC1(C)Cc2c(-c3ccccc3)c(-c3ccc(Cl)cc3)c(CC(=O)O)n2C1
- Potency [1]: 20.9 µM (active)
- outcome [2]: inactive
- Potency [3]: 21.1 µM (active)
- viability, percent of control [5]: 35.6%

Structure (SMILES): CCOC(=O)N[C@@H]1CC[C@@H]2[C@@H](C1)C[C@H]1C(=O)O[C@H](C)[C@H]1[C@@H]2C=Cc1ccc(-c2cccc(F)c2)cn1
- Potency [1]: inactive
- outcome [2]: inactive
- Potency [3]: inactive
- viability (% of control) [4]: 42.8%
- Potency [7]: inactive

Structure (SMILES): O=C1CCCC2=C1C(c1[nH]ncc1Cl)N=C(Nc1nc3ccccc3o1)N2 (centres undefined)
- Potency [1]: inactive
- outcome [2]: inactive
- Potency [3]: inactive
- viability, percent of control [5]: 71.6%

Structure (SMILES): CCn1c(-c2nonc2N)nc2cnc(Oc3cccc(NC(=O)c4ccc(OCCN5CCOCC5)cc4)c3)cc21
- Potency [1]: inactive
- outcome [2]: inactive
- Potency [3]: 4.73 µM (active)
- viability, percent of control [5]: 36.3%
